Assay results: PubChem BioAssay AID2524 (Sanford-Burnham Center for Chemical Genomics, 2010)
Among all 330,000 compounds or so, about 540 (0.16%) were called active. The entries come from a sample that favours actives as a whole. Values without a mark were called inactive.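 Rule for the calls: active = activation factor of the enzyme at least 2-fold when tested at 20 µM; inactive = the rest.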

target: Intestinal-type alkaline phosphatase (Homo sapiens) (UniProt P09923); test: human IAP activators, primary screen, biochemical, luminescence, uHTS (AID 2524); details: purified human IAP, CDP-Star luminescence, 30 min; at 10 µM; stronger effect = higher value; 1 = vehicle-only enzyme, 0 = enzyme-free background
Sequence (P09923 whole entry, looked up): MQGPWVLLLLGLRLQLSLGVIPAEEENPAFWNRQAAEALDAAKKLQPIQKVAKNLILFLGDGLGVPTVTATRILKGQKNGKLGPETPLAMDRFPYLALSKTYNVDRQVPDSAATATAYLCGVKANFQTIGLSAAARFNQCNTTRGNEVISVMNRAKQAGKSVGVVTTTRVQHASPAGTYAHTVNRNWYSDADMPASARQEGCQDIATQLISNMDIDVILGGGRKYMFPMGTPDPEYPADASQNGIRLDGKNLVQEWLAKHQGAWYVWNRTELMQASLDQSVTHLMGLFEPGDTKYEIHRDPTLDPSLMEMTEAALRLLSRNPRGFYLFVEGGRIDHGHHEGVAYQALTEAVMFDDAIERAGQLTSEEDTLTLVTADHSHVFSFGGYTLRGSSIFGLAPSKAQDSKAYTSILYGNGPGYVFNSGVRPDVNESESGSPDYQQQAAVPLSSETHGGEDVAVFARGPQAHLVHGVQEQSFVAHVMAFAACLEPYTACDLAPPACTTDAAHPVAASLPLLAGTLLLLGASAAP

| SMILES | activation factor |
| --- | --- |
| CC(C)COC(=O)C1C2C=CC3(CN(C(C)c4ccc(Br)cc4)C(=O)C13)O2 (centres undefined) | 0.726 |
| CN(C)C(=O)c1cccn(Cc2cccc(C(F)(F)F)c2)c1=O | 1.24 |
| FC(F)(F)c1cccc(Cc2noc(CN3CCC(N4CCCCC4)CC3)n2)c1 | 1.17 |
| CN(C)c1nccc(NCc2ccccc2)c1C#N | 1.01 |
| O=C(COC(=O)/C=C/c1nc2ccccc2s1)Nc1ccccc1Oc1ccccc1 | 0.94 |
| COc1ccc(/C=N/NC(=O)c2ccncc2)cc1CN1CCCc2ccccc21 | 1.06 |
| COc1ccc(C(=O)NNc2cc(C)nc(NNC(=O)c3ccc(OC)cc3)n2)cc1 | 2.25 (active) |
| CCN(CC)S(=O)(=O)c1ccc(Cl)c(C(=O)NCCN2CCOCC2)c1 | 1.07 |
| C#CCOCCOCCOCCNc1nc(N2CCN(C(=O)CCCCCCCCCCNC(=O)[C@H](CCCCN)n3cc(C)nn3)CC2)nc(N2CCN(C(=O)CCCCCCCCCCNC(=O)[C@H](CO)n3cc(CCCSC)nn3)CC2)n1 | 1.1 |
| OCCCN1c2ccccc2Nc2nnc(-c3ccccc3)cc21 | 2.48 (active) |
| CCOC(=O)CNC(=O)/C=C/c1c(Cl)cccc1Cl | 0.968 |
| COc1ccc(C(=O)NC2CC(C)(C)Cc3c2cnn3-c2ccccc2)c(OC)c1 (centres undefined) | 1.07 |
| CC(NC(=O)C(=O)Nc1nccs1)c1ccccc1 (centres undefined) | 1.05 |
| COc1ccc(C(=O)NNS(=O)(=O)c2ccc(C)cc2)cc1 | 0.935 |
| CCCCc1c(O)nc2n(c1=O)CCS2 | 0.971 |
| COc1ccc(-n2nnc3c(=O)n(CC(=O)N4CCC(Cc5ccccc5)CC4)cnc32)cc1 | 1.02 |
| Cc1cccc(C(=O)N[C@H](C(=O)NCc2cccs2)C(C)C)c1 | 1.11 |
| COc1ccc(NC(=O)CC2C(=O)OCC3CCCCN32)cc1Cl (centres undefined) | 1.01 |
| CCOc1ccc(C(=O)COC(=O)c2ccc(-n3cnnn3)cc2)cc1 | 1.05 |
| Cc1ccc(OCC(=O)Nc2ccccc2C(=O)NC2CC2)cc1 | 0.945 |
| Cn1nnnc1SCC(=O)Nc1ccccc1C(=O)NC1CC1 | 0.94 |
| Cc1ccc(NC(=O)c2cc(-c3ccccc3O)n[nH]2)cc1C | 2.39 (active) |
| Cn1c(=O)c2c(nc(NCCc3ccccc3)n2Cc2ccccc2)n(C)c1=O | 0.914 |
| O=C(c1ccc(Br)o1)N(c1ccccn1)C1CCCCC1 | 1.04 |

| SMILES | activation factor |
| --- | --- |
| COc1ccc(C(=O)NNC(=O)c2cc(C)[nH]n2)cc1 | 1.61 |
| O=C(NCc1ccccn1)Nc1ccc(Cl)cc1 | 1.08 |
| COC(=O)Nc1sc2nc(C)cc(C)c2c1-n1cccc1 | 0.984 |
| CCN=c1sc(C(=O)Nc2ccccc2)c(C)n1CC | 1.04 |
| CN(C)c1cccc(C(=O)N2CCC(n3nccc3NC(=O)C3CCOC3)CC2)c1 (centres undefined) | 1.28 |
| Oc1ccc2nc(Cc3ccccc3)[nH]c2c1 | 0.985 |
| CSCCNC(=O)c1ccc2nc(Cc3ccccc3F)oc2c1 | 1.11 |
| [2H]C(CCOS(N)(=O)=O)c1ccccc1 (centres undefined) | 0.959 |
| O=C(O)CSC(NC(=O)c1cccnc1)(C(F)(F)F)C(F)(F)F | 0.961 |
| C[C@H](NC(=O)c1nc[nH]c1C(=O)NCC(=O)OC(C)(C)C)c1ccccc1 | 1.32 |
| CC(=O)NC1C(Oc2ccc(C=O)cc2)OC(COC(C)=O)C(OC(C)=O)C1OC(C)=O (centres undefined) | 1.03 |
| O=C(CN1CCC(NC(=O)Nc2ccccc2)CC1)Nc1cccc([N+](=O)[O-])c1 | 0.94 |
| CC(C)n1ncc2c(C(=O)Nc3ccc(CC#N)cc3)cc(C3CC3)nc21 | 0.958 |
| CC(=O)Nc1ccc(NC(=O)COc2ccc(-c3ccccc3)cc2)cc1 | 0.914 |
| Cc1ccc(OCCCCN2CCCCC2)c(Br)c1 | 1.08 |
| Cc1cc(C)c(C#N)c(SCC(=O)N(CC(C)C)C2CCS(=O)(=O)C2)n1 (centres undefined) | 0.97 |
| COc1cc(S(=O)(=O)Nc2ncn[nH]2)ccc1Cl | 0.999 |
| O=C(COC(=O)c1ccccc1F)Nc1cc(S(=O)(=O)N2CCOCC2)ccc1N1CCCC1 | 1.03 |
| Cc1ccc(O)c(-c2cc(C(=O)NCc3ccccc3)[nH]n2)c1 | 2.06 (active) |
| Cc1cc(C(=O)NNC(=O)c2cccc(S(=O)(=O)N3CCOCC3)c2)c2ccccc2n1 | 0.981 |
| Cc1ccc(S(=O)(=O)N2[C@@H](c3cccc(Cl)c3)C(C(=O)O)=CC[C@H]2c2ccc(Cl)c(Cl)c2)cc1 | 1.09 |
| CN(Cc1nc2ccc(F)cc2[nH]1)Cc1nc(CC2CC2)no1 | 0.896 |
| C=CCOc1cccc(CNn2cn[nH]c2=S)c1 | 0.895 |
| COc1cc(NC(=O)NCC2CCN(Cc3ccc(C)cc3)CC2)cc(OC)c1OC | 2.12 (active) |

| SMILES | activation factor |
| --- | --- |
| O=[N+]([O-])c1ccc2nc(-c3ccccn3)[nH]c2c1 | 1.4 |
| CN1CCC(N(C)S(=O)(=O)c2ccc(NC(=O)c3cccc(C#N)c3)cc2)CC1 | 0.888 |
| CCOCCCn1c(SCC(=O)Nc2cc(OC)ccc2OC)nc2ccccc2c1=O | 0.95 |
| CN1C(=O)C2(OCCCO2)c2cc(Cl)ccc21 | 0.939 |
| O=C(COc1ccc(Cl)cc1)NCCS(=O)(=O)N1CCN(c2ccc(F)cc2)CC1 | 0.818 |
| O=C(CNCCC1=CCCCC1)Nc1ccccc1N1CCCCCC1 | 1.04 |
| FC(F)(F)c1ccc(-n2cn[nH]c2=S)cc1 | 1.1 |
| CC(C)N(C(=O)CSc1nc(COc2ccccc2)nc2ccccc12)C(C)C | 0.961 |
| Cc1nn(CC2CC2)c(=O)n1N(C)c1ncc(C(F)(F)F)cc1Cl | 0.985 |
| COc1cc(NC(=O)COC(=O)c2cnc(C)cn2)c(C)cc1[N+](=O)[O-] | 2.53 (active) |
| Cc1ccc(CN2CCC(n3nccc3NC(=O)CCCc3ccccc3)CC2)o1 | 1.13 |
| Cc1ccccc1N1C(=O)C(Oc2ccc(Cl)cc2)C1CNCC1CCCO1 (centres undefined) | 0.957 |
| CCCCOC(=O)Nc1sc2nc(C)cc(C)c2c1-n1cccc1 | 2.01 (active) |
| CCOc1ccc(NC(=O)CSc2nncn2C)cc1 | 3.82 (active) |
| COc1ccc(N(CC(=O)NCCSCc2cccc(Cl)c2)S(C)(=O)=O)cc1 | 1.4 |
| O=C(NCC(=O)N1CCC2(CC1)NCCc1[nH]cnc12)c1ccc(Br)cc1 | 1.11 |
| Cc1ccc(O)c(-c2cc(C(=O)Nc3c(C)n(C)n(-c4ccccc4)c3=O)[nH]n2)c1 | 1.84 |
| Cc1cc(C(=O)NC2CC(C)(C)Cc3c2cnn3-c2ccccc2)n[nH]1 (centres undefined) | 2.15 (active) |
| CC(C)=CCN1CCN(Cc2cc3ccccc3[nH]2)CC1CCO (centres undefined) | 1.13 |
| COc1cc(/C=N\NC(=O)C2C(=O)NCC2c2ccccc2)cc(OC)c1O (centres undefined) | 0.911 |
| O=C(NNC(=S)NCc1ccccc1)c1ccc(OC(F)F)cc1 | 0.898 |
| COc1cccc(/C=N\NC(=O)C2=NNC(=O)C2C)c1O (centres undefined) | 2.88 (active) |
| Cn1c(=O)c2sccc2n(Cc2ccc(Br)cc2)c1=O | 0.619 |
| O=C(O)CCC(=O)Nc1ccc(OCC2CCCO2)cc1 (centres undefined) | 0.853 |

| SMILES | activation factor |
| --- | --- |
| CCCCCC1CC(COc2ccccc2)OC1=O (centres undefined) | 0.9 |
| O=C(c1cc(COc2c(F)cccc2F)on1)N1CCSCC1 | 1.07 |
| Cc1ccc(Cl)c(NC(=O)CN(C)CC(=O)Nc2ccc(F)c(F)c2F)c1Cl | 1.68 |
| O=C(Nc1ccc(N2CCOCC2)cc1)c1cccc(S(=O)(=O)N2CCOCC2)c1 | 1.08 |
| CCC(C(=O)Nc1ccc2c(c1)OCCO2)c1ccccc1 (centres undefined) | 0.871 |
| CC(C)Oc1ccc(CCC(=O)NNC(=S)NCc2ccccc2)cc1 | 2.01 (active) |
| CCCCN1C(=O)CC(N2CCOCC2)C1=O (centres undefined) | 1.04 |
| Cc1cn(C2C=CC(CO)O2)c(=O)[nH]c1=O (centres undefined) | 0.925 |
| COc1ccc(N2C(=O)NC(NS(=O)(=O)c3ccc(Cl)cc3)(C(F)(F)F)C2=O)cc1 (centres undefined) | 0.861 |
| O=C(CSc1nnnn1C1CCCC1)Nc1ccc2c(c1)OCCO2 | 0.96 |
| O=C(Nc1sc2c(c1-c1nc3ccccc3[nH]1)CCCC2)C1CC1 | 1.06 |
| OC1CN=C2Sc3ccccc3N2C1 (centres undefined) | 2.42 (active) |
| CCCCC(=O)NNC(=S)NC(=O)C(c1ccccc1)c1ccccc1 | 1.36 |
| C[C@H](NC(=O)c1[nH]cnc1C(=O)Nc1nccs1)c1ccccc1 | 2.51 (active) |
| Cc1ccc(CNCc2ccc3c(c2)OCO3)c(C)c1 | 1.06 |
| CN(C)C(=O)c1nc2ccc(Cl)cn2c1CNCc1cccc(OC(F)(F)F)c1 | 0.976 |
| COc1cccc(NC(=O)CN2CCN(CC(=O)Nc3ccccc3Cl)CC2)c1 | 0.935 |
| O=C1COc2ccc(C(=O)CSc3ccc(Br)cc3)cc2N1 | 1.06 |
| CC(C)n1cnc2c(NCc3ccccc3)cc(N[C@@H](CO)Cc3ccccc3)cc21 | 0.984 |
| Cc1ccc(NC(=O)CN2C(=O)NC(C)(c3ccc(Cl)cc3)C2=O)c(Br)c1 (centres undefined) | 1 |
| O=C(N/N=C/c1ccc(Br)o1)c1cncc(Br)c1 | 1.05 |
| COc1ccc(C(=O)N(Cc2ccccc2)c2ccc(C)cc2)cc1S(=O)(=O)N1CCOCC1 | 0.94 |
